This is part of a sample that, as a whole, favours compounds with a hit. Of some 83,000 tested, about 20% had one in any assay.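 Each cell line was grown in a 96-well plate and treated with one concentration of compound for 48 hours. Values below 10 were considered active.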 A number with no mark means an inactive call. Active and inactive are the calls of the source.

The test system of the test is HL-60(TB) leukemia. The test can be described thus: NCI-60 one-dose screen, 48 h (100 = growth as untreated, 0 = no growth, -100 = all killed). Particulars: 10 µM unless noted.
Turning to `O=C(NNc1nc2cc(F)ccc2n2c(CN3CCCC3)ccc12)c1cnccn1`, the growth is -30.9% (active).
With `N=c1c2cc(-c3ccccc3)oc2ncn1/N=C/c1ccc(Cl)cc1` the figure was 116%; with `CC(=O)Nc1cc(N2CCOCC2)c2nc(NC(=O)c3[nH]c(C)c(Cl)c3Cl)sc2c1`, 82.9%; with `CC1(C)CC[C@]2(C(=O)N3CCCN(CC#N)CC3)CC[C@]3(C)C(=CC[C@@H]4[C@@]5(C)CC[C@H](O)C(C)(C)[C@@H]5CC[C@]43C)[C@H]2C1`, -15.9% (active).
For `C=CCSC1=NC2C(N(CC)C(=O)N2CC)N1/N=C/C=C/c1ccccc1OC` (stereo not drawn), the growth was 45.6%.
The same measure for `COc1ccc(Cn2cc3c(c2-c2cc(OC)c(OC)c(OC)c2)CCCc2cnoc2-3)cc1`: -5.47% (active); for `Cc1ccc(-n2c(/C=C3\C(=O)Nc4ccccc43)ccc2CO)cc1`: 25.4%.
Take `[Cl][Ru].c1ccc(-c2cccc(-c3ccccn3)n2)nc1.c1ccc(-c2ccnc3c2ccc2c(-c4ccccc4)ccnc23)cc1`: the growth is -10.5% (active).
The same measure for `C#CCOc1ccc(/C=N/Nc2nc(-c3cc4cc(Br)cc(Br)c4oc3=O)cs2)cc1`: 85.9%; for `Cc1cc(=O)oc2cc(OCCCOc3ccc(/C=C/C(=O)Nc4ccc(Br)cc4)cc3)ccc12`: 95.8%.
Consider `Clc1ccc(-c2cn3cc(Cc4ccc(Cl)c(Cl)c4)sc3n2)cc1`, for which the growth was 80.3%.
As to `COc1ccc(/C=C/C(=O)c2nnn(-c3ccc(Br)cc3)c2C)cc1OC`, the growth is 47.1%.
The same measure for `O=C(NCCCNc1cc(-c2cn(-c3ccccc3)nc2-c2cccc(O)c2)ccn1)Nc1cccc(C(F)(F)F)c1`: 24.7%; for `N#Cc1cccc(-c2cc(-c3ccc4c(c3)OCCO4)[nH]n2)c1`: 6.12% (active); for `CCCn1cnc2c(c1=N)C(c1ccc(F)cc1)c1sc3c(C)cccc3c1O2` (stereo not drawn): -30.2% (active).
Turning to `COc1ccc(Cn2cc3c(c2-c2cc(OC)c(OC)c(OC)c2)CCc2c(CN4CCOCC4)noc2-3)cc1`, the growth is 1.3% (active).
With `C#Cc1nc(C2=C(C)C(O)/C(=N/O)C2)cs1` (stereo not drawn) the figure was -37.9% (active); with `Cn1ccnc1C(=O)/C=C/c1ccc(C(=O)Nc2ccc(NC(=O)CCNC(=O)c3csc(Br)n3)cc2)cc1`, 41%.
In the case of `Cn1ccnc1C(=O)/C=C/C=C/c1ccc(C(=O)Nc2ccc(F)cc2)cc1`, the growth was 13.3%.
The same measure for `CCOC(=O)c1nn(-c2ccccc2)c(=O)c2c(N)c(C#N)c(-c3cccs3)cc12`: 113%; for `Cc1cn(-c2cc(NC(=O)c3cncc(C#Cc4cnc5ccc(OCCCS(C)(=O)=O)nn45)c3)cc(C(F)(F)F)c2)cn1`: -6.15% (active); for `C=CC(=O)N1CCC=C(c2cc3c(N[C@H](C)c4ccccc4)ncnc3[nH]2)C1`: 72.4%.
As for `COc1ccccc1C(=O)CSc1nc(Nc2ccc(S(N)(=O)=O)cc2)c2ccccc2n1`, the growth is 94.5%.
The same measure for `COc1cc(CNC(=O)/C=C/c2ccccc2)ccc1OCC(=O)NO`: 121%; for `CCOC(=O)c1c(Nc2ccccc2)nn2c(N)c(C#N)c(-c3ccccc3)nc12`: 70.9%.
As to `Cc1nn(-c2ccccc2)cc1/C=N/Nc1nc(Nc2ccccc2)nc(Nc2ccc(S(N)(=O)=O)cc2)n1`, the growth is 4% (active).
With `CN1CCN(Cc2ccc(NC(=O)c3cncc(C#Cc4cnc5ccc(NC6CCOCC6)nn45)c3)cc2C(F)(F)F)CC1` the figure was -45.2% (active).
The same measure for `CC(c1ccccc1)N1C(=O)/C(=C/c2csc(C#N)n2)SC1=S` (stereo not drawn): 4.32% (active); for `COc1ccc(N2C(=O)c3cc(Cl)ccc3NC2SCc2ccccc2)cc1` (stereo not drawn): 114%; for `COc1ccc(-c2nc(SCCC(C)C)nc(N/N=C\c3ccc(O)cc3)c2C#N)cc1`: 73.3%.
`C#CCn1cccc1CNc1ccc(OC)cc1`: the growth was -63.1% (active).
Take `c1cn2c(ccc3nc(-c4cn[nH]c4)c4c(c32)CCCC4)n1`: the growth was 73.8%.
In the case of `O=C(Nc1cc(Cl)cc(Cl)c1)Nc1nc2ccc([N+](=O)[O-])cc2s1`, the growth is -50.1% (active).

The values above are taken from PubChem BioAssay (NCI).
